Where “and” joins values, the source holds several entries; their conditions need not be identical. Identical values can stand only once. In all, about 5,500 compounds went through this assay and about 2,000 (36%) were called active. Inconclusive results (about 18%) are left out. Rule as the data show it: active = normalized growth mostly below about 0.91 (no sharp cut-off); inconclusive = no clear call, values can overlap the other calls; inactive = mostly above about 0.92. This is one part of the list.
Experiment: chemical genetic growth profiling, strain panel (AID 1159580);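 also: tested at 20 µM; growth read once vehicle control cultures reached saturation at 30 °C; 1 = growth at the plate median or of vehicle wells; lower values mean less growth of the strain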
Settings: S. cerevisiae deletion strains, growth OD

Measured: normalized growth

OC[C@@H]1CCCN2CCCC[C@H]12
inactive: locus YAL013W, strain DEP1, active compounds read low 0.983 | locus YAL021C, strain ccr4, active compounds read low 1.05 | locus YAL026C, strain drs2, active compounds read low 1.04 | locus YAL030W, strain snc1, active compounds read low 1.03 | locus YBL061C, strain skt5, active compounds read low 1.03 | locus YBR009C, strain hhf1, active compounds read low 1.01 | locus YBR021W, strain FUR4, active compounds read low 0.998 | locus YBR023C, strain chs3, active compounds read low 1.05 | locus YBR171W, strain sec66, active compounds read low 1.05 | locus YBR229C, strain ROT2, active compounds read low 0.998 | locus YBR231C, strain swc5, active compounds read low 1.03 | locus YBR279W, strain paf1, active compounds read low 1.03 | locus YCL011C, strain gbp2, active compounds read low 1.03 | locus YCL016C, strain dcc1, active compounds read low 1.03 | locus YCL029C, strain bik1, active compounds read low 1.02 | locus YCL061C, strain MRC1, active compounds read low 1.02 | locus YCL069W, strain vba3, active compounds read low 1.04 | locus YCR088W, strain abp1, active compounds read low 1.04 | locus YDL005C, strain med2, active compounds read low 1.03 | locus YDL035C, strain GPR1, active compounds read low 1.01 | locus YDL040C, strain nat1, active compounds read low 1.02 | locus YDL074C, strain BRE1, active compounds read low 1.01 | locus YDL101C, strain DUN1, active compounds read low 1.01 | locus YDL134C, strain PPH21, active compounds read low 0.989 | locus YDL185W, strain tfp1, active compounds read low 1.02 | locus YDL192W, strain arf1, active compounds read low 1.01 | locus YDR001C, strain nth1, active compounds read low 1.02 | locus YDR069C, strain doa4, active compounds read low 1.01 | locus YDR101C, strain arx1, active compounds read low 1.02 | locus YDR137W, strain rgp1, active compounds read low 1.05 | locus YDR159W, strain sac3, active compounds read low 0.961 | locus YDR162C, strain NBP2, active compounds read low 1.01 | locus YDR195W, strain ref2 1.02 | locus YDR297W, strain sur2, active compounds read low 1.01 | locus YDR318W, strain mcm21, active compounds read low 1.01 | locus YDR334W, strain swr1, active compounds read low 1.02 | locus YDR335W, strain msn5, active compounds read low 1.04 | locus YDR388W, active compounds read low 1.01 | locus YDR392W, strain spt3, active compounds read low 0.945 | locus YDR502C, strain sam2, active compounds read low 1.01 | locus YEL003W, strain gim4, active compounds read low 1.04 | locus YEL037C, strain rad23, active compounds read low 1.03 | locus YEL061C, strain CIN8 (second series), active compounds read low 1.02 | locus YEL061C, strain CIN8, active compounds read low 1 | locus YER015W, strain faa2, active compounds read low 1.03 | locus YER016W, strain bim1, active compounds read low 1.02 | locus YER110C, active compounds read low 1.02 | locus YER111C, strain swi4, active compounds read low 1.03 | locus YER155C, strain BEM2 (second series), active compounds read low 1 | locus YER155C, strain BEM2, active compounds read low 0.996 | locus YER167W, strain BCK2, active compounds read low 1 | locus YFR010W, strain ubp6, active compounds read low 1.01 | locus YGL078C, strain dbp3, active compounds read low 1 | locus YGL086W, strain mad1, active compounds read low 1.01 | locus YGL167C, strain pmr1, active compounds read low 1.02 | locus YGL173C, strain kem1, active compounds read low 1.02 | locus YGL227W, strain vid30, active compounds read low 1.03 | locus YGL240W, strain doc1, active compounds read low 1.01 | locus YGL248W, strain PDE1, active compounds read low 0.993 | locus YGL253W, strain hxk2, active compounds read low 1.05 | locus YGR078C, strain PAC10, active compounds read low 1 | locus YGR135W, strain pre9, active compounds read low 0.993 | locus YGR252W, strain gcn5, active compounds read low 0.957 | locus YHR013C, strain ard1, active compounds read low 1.03 | locus YHR027C, strain rpn1, active compounds read low 1.01 | locus YHR030C, strain SLT2, active compounds read low 0.998 and 1.01 | locus YHR079C, strain IRE1 (second series), active compounds read low 1.01 | locus YHR079C, strain IRE1, active compounds read low 1.02 | locus YHR094C, strain hxt1, active compounds read low 1.01 | locus YHR129C, strain ARP1, active compounds read low 1.01 | locus YHR142W, strain chs7, active compounds read low 1.04 | locus YHR200W, strain rpn10, active compounds read low 1.02 | locus YIL066C, strain RNR3, active compounds read low 1.01 | locus YIL073C, strain SPO22, active compounds read low 1.05 | locus YIL125W, strain kgd1, active compounds read low 1.01 | locus YIR030C, strain dcg1, active compounds read low 1.01 | locus YJL092W, strain hpr5, active compounds read low 1.03 | locus YJL095W, strain BCK1 (second series), active compounds read low 1.02 | locus YJL095W, strain BCK1, active compounds read low 1.03 and 1 | locus YJL115W, strain asf1, active compounds read low 1.03 | locus YJL129C, strain trk1, active compounds read low 1.06 | locus YJL134W, strain LCB3, active compounds read low 0.978 | locus YJL154C, strain vps35, active compounds read low 1.02 | locus YJL164C, strain tpk1, active compounds read low 1.02 | locus YJL166W, strain qcr8, active compounds read low 1.02 | locus YJL168C, strain set2, active compounds read low 1 | locus YJL187C, strain SWE1 (second series), active compounds read low 1.02 | locus YJL187C, strain SWE1, active compounds read low 1.04 | locus YJR043C, strain POL32, active compounds read low 0.992

Source: PubChem BioAssay AID1159580 (chemical genetic matrix, 2015)
